Compound activity (PubChem BioAssay)
bovine MsrA act – activators of bovine methionine sulfoxide reductase A. activation, % at 10.6 µM. purified bovine MsrA, absorbance read-out. 0.3% of 360,000 active; in the data active = activation above about 7.5%;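 also: 0% = vehicle and 100% = reference activator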
GC-B act – GC-B (human) receptor activation. activation, % at 10 µM. HEK293-GC-B cells, CNP EC30, cGMP TR-FRET; 0% at EC30 CNP, 100% saturating CNP. P20594. 0.11% of 370,000 active;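 active = activation at 10 µM reaching about 35% in either raw or pattern-adjusted values, limit read from the data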
MsrA inhibitor – inhibitors of bovine MsrA; purified bovine MsrA, absorbance read-out; inhibition, % at 15.5 µM; 0.75% of 360,000 active; AID 651718;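 also: 0% = vehicle wells with enzyme and 100% = reference inhibitor wells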
GC-A act – GC-A (human) enzyme activation | activation, % at 10 µM | AID 1671463 | 0.14% of 370,000 active | P16066 | HEK293 GC-A cells, cGMP TR-FRET, EC30 ANP; 0% at EC30 ANP, 100% saturating ANP; in the data active = activation above about 40%
MsrA conf – confirmation of bovine MsrA inhibitors; purified bovine MsrA, absorbance read-out; inhibition, % at 15.5 µM; 41% of 2,300 active; shares compounds with MsrA inhibitor;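 also: coupled to thioredoxin reductase with NADPH and selenocystamine and DMSO as substrate; 0% = vehicle only and 100% = full effect of reference inhibitor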
Starred values were filed as active, the others as inactive; ! = a repeat was not active. A selection: hits, their analogues and other compounds. The true share with any hit is near 1.2%. Rule as the data show it, unless noted: active = inhibition above about 4.5%; inactive = the rest.

O=C(CSc1nnc(Cc2cccs2)n1-c1ccccc1)Nc1ccccc1-c1ccccc1 was read as GC-B act -15.3 and GC-A act -15.9.
Screening CCCCC(=O)N(Cc1ccccc1)c1ccccc1C(=O)Nc1cc(OC)ccc1OC returned GC-B act -19.2 and GC-A act -20.3.
`Cc1cccc(C(=O)Nc2c(-c3ccccc3)nc3ncccn23)c1` gave GC-B act 4.7 and GC-A act 1.6.
Screening Cc1ccc(C(=O)N/N=C\c2ccc[nH]2)cn1 returned bovine MsrA act -2.9, GC-B act 1.6, MsrA inhibitor 6.6*, GC-A act 0.6 and MsrA conf 4.2.
COc1ccc2cc3[n+](cc2c1OC)CCc1cc2c(cc1-3)OCO2 was read as bovine MsrA act -6.5, GC-B act -6.4, MsrA inhibitor 6.6*!, GC-A act -6.2 and MsrA conf 5.4*.
CC1(C)CC(=O)c2sc(NS(C)(=O)=O)nc2C1 was read as bovine MsrA act -4.9, GC-B act 5.5, MsrA inhibitor 6.6*, GC-A act 1.7 and MsrA conf 3.9.
For CC(C)(C)OC(=O)NC1CCN(c2nc(-c3ccc(Br)cc3)cs2)CC1 the results were GC-B act -3.0 and GC-A act 6.9.
`COC(=O)[C@]12C[C@H](CC(=O)NCc3ccc(OC)c(OC)c3)C(=O)N(Cc3cccc4ccccc34)C1=C[C@H](C(C)(C)C)O[C@@H]2C` gave GC-B act 5.2 and GC-A act -3.6.
For COc1ccc(CNS(=O)(=O)c2cc(Cl)ccc2N2CC[C@@H](O)C2)cc1 the results were GC-B act -9.9, MsrA inhibitor -0.7 and GC-A act -15.5.
`O=C(Nc1ccc(C(=O)O)cc1)/C(=C\C=C\c1ccccc1)NC(=O)c1ccccc1Br` gave bovine MsrA act -11.9, GC-B act -2.1, MsrA inhibitor 8.7*, GC-A act -1.0 and MsrA conf 6.4*.
`CN(C)CCN(Cc1cc2cc3c(cc2[nH]c1=O)OCCO3)C(=S)NCC1CCCO1` (configuration not stated) gave bovine MsrA act -3.7, GC-B act 4.7, MsrA inhibitor 5.2*, GC-A act 3.1 and MsrA conf 1.3.
For CC(/C=C/c1ccccc1)=N\NC(N)=S the results were bovine MsrA act -5.4, GC-B act -0.8, MsrA inhibitor 6.0*, GC-A act -3.0 and MsrA conf 3.6.
Cc1ccc(-n2c(SCC(=O)O)nc3sc4c(c3c2=O)CCCC4)cc1 was read as bovine MsrA act -9.4, GC-B act -1.2, MsrA inhibitor 0.2 and GC-A act -2.3.
O=C(CN1C(=O)S/C(=C\c2cccs2)C1=O)Nc1ccc(O)cc1C(=O)O was read as bovine MsrA act -12.3, GC-B act 0.7, MsrA inhibitor 5.1*, GC-A act -8.0 and MsrA conf 4.1.
CN1C(=O)/C(=C/c2ccccc2OCc2ccc(C(=O)O)cc2)NC1=S was read as bovine MsrA act -10.3, GC-B act -5.2, MsrA inhibitor 2.2 and GC-A act -1.1.
Screening O=C(O)c1ccc(-c2nc3ccccc3s2)o1 returned bovine MsrA act -4.0, GC-B act 3.5, MsrA inhibitor 5.2*, GC-A act -0.7 and MsrA conf 3.7.
Cc1nn(-c2ccccc2)c(N2CCCC2)c1/C=N/NC(=O)c1cc(-c2ccccn2)nc2ccccc12 was read as bovine MsrA act -8.2, GC-B act 6.9, MsrA inhibitor 2.2 and GC-A act -1.3.
`O=C(NCc1ccccc1)[C@@H]1CCCN1C(=O)[C@H]1CCCN1C(=O)c1ccc(F)c(F)c1` gave GC-B act 2.5, MsrA inhibitor 0.0 and GC-A act 2.2.
`O=C1c2cccc3cc([N+](=O)[O-])cc(c23)C(=O)N1CCN1CCCC1` gave bovine MsrA act 3.0, GC-B act 3.8, MsrA inhibitor 1.5 and GC-A act 17.7.
`O=C(/C=C/C=C/c1ccccc1)CC1(O)C(=O)N(CCc2ccccc2)c2ccccc21` (configuration not stated) gave bovine MsrA act -4.2, GC-B act -0.9, MsrA inhibitor 1.5 and GC-A act 2.8.
For Cn1c(=NC(=O)CS(=O)(=O)c2ccccc2)sc2cc(F)ccc21 the results were bovine MsrA act -10.4, GC-B act -0.8, MsrA inhibitor 1.9 and GC-A act -0.1.
`Cn1c(/C=N/Nc2nc3ccccc3[nH]2)nc2ccccc21` gave bovine MsrA act -1.0, GC-B act 0.9, MsrA inhibitor 4.9*, GC-A act -6.4 and MsrA conf 5.0*.
`COc1cc(/C=N/Nc2nc3ccccc3[nH]2)cc(OC)c1O` gave bovine MsrA act -6.8, GC-B act -5.9, MsrA inhibitor 5.1*, GC-A act -4.6 and MsrA conf 4.7*.
For O=C(N/N=C/C=C/c1ccccc1[N+](=O)[O-])c1cccs1 the results were bovine MsrA act -4.5, GC-B act -7.7, MsrA inhibitor 1.9 and GC-A act 2.7.
Screening O=C(N/N=C/C(Cl)=C\c1ccccc1)c1ccco1 returned bovine MsrA act -4.8, GC-B act -6.1, MsrA inhibitor 3.9 and GC-A act 2.3.
Screening Cc1cc(C)nc(N/N=C/c2ccc(N3CCOCC3)cc2)n1 returned bovine MsrA act -10.7, GC-B act -1.3, MsrA inhibitor 6.6*, GC-A act -7.5 and MsrA conf 6.1*.
COCc1cc(C)nc(N/N=C/c2ccc(-c3cc(C(=O)O)ccc3Cl)o2)c1C#N was read as GC-B act -7.3, MsrA inhibitor 5.3*, GC-A act -1.6 and MsrA conf 1.4.
Screening CCOC(=O)c1cc2c(ccc3ccccc32)oc1=O returned bovine MsrA act -2.5, GC-B act -3.1, MsrA inhibitor 20.0*, GC-A act 0.4 and MsrA conf 13.4*.
`COc1ccc(/C=C/S(=O)(=O)NCC(C)C)c(CNC(=O)OC(C)(C)C)c1` gave GC-B act 1.5 and GC-A act -3.6.
`O=C(N/N=C/c1ccccn1)c1c[nH]c2ccccc12` gave bovine MsrA act -1.5, GC-B act -2.7, MsrA inhibitor 2.2 and GC-A act -0.8.
Screening O=C(O)CNC(=O)CC1S/C(=N/N=C/c2ccccc2O)NC1=O (configuration not stated) returned bovine MsrA act -6.6, GC-B act 2.5, MsrA inhibitor 7.5*, GC-A act -1.5 and MsrA conf 4.4.
Screening Cc1ccc(/C=C(\C#N)C(=O)Nc2c(C)cccc2C)s1 returned bovine MsrA act -4.3, GC-B act -2.5, MsrA inhibitor 7.1*, GC-A act 2.3 and MsrA conf 6.1*.
Screening COc1ccc(C(C(=O)N(C)C2CCCC2)N(Cc2ccc(F)cc2)C(=O)c2ncn[nH]2)cc1OC (configuration not stated) returned GC-B act -4.5 and GC-A act 0.8.
